# Results taken from PubChem BioAssay (NCI).
# The panel holds about 83,000 compounds, 20% with a hit somewhere; the sample as a whole holds those more often.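 In brief: 96-well plates, 48 h treatment, single concentration, percent growth endpoint.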 Calls of active or inactive are those of the source. Rule for the calls: active = growth percent below 10; inactive = the rest.
# System: HL-60(TB) leukemia
# Assay: NCI-60 one-dose screen, 48 h (100 = growth as untreated, 0 = no growth, -100 = all killed)
# Settings: 10 µM unless noted
row,Compound,growth
1,CSC[C@H](NC(=O)COc1cccc2cnccc12)C(=O)NC(Cc1ccccc1)C(O)C(=O)N1CSC[C@H]1C(=O)NC(C)(C)C (stereo not given in full),140% (inactive)
2,O=C(Nc1ccc(-n2cc(-c3ccncc3)c(-c3ccc(O)c(Cl)c3)n2)cc1)Nc1cc(C(F)(F)F)cc(C(F)(F)F)c1,43.6% (inactive)
3,Nc1ncnc2c1CN(Cc1ccccc1)CC2,105% (inactive)
4,CC1(C)CC[C@]2(C(=O)N3CCOCC3)CC[C@]3(C)C(=CC[C@@H]4[C@@]5(C)CC[C@H](OC(=O)c6cccnc6)C(C)(C)[C@@H]5CC[C@]43C)[C@@H]2C1,45.4% (inactive)
5,O=C(CNCCO)Nc1ccc2ncnc(Nc3ccc(OCc4cccc(F)c4)c(Cl)c3)c2c1,86.9% (inactive)
6,O=C(O)c1ccc(Nc2ncc3c(n2)-c2ccc(Cl)cc2C(c2c(F)cccc2F)=NC3)cc1,22.6% (inactive)
7,COc1ccccc1N1C(=O)/C(=C/C2=Cc3ccccc3OC2)SC1=S,92.9% (inactive)
8,CC(C)OC(=O)[C@H](C)N[P@@](=O)(OC[C@@]1(C)O[C@@H](n2cc(F)c(N)nc2=O)C[C@@H]1O[P@](=O)(N[C@@H](C)C(=O)OC(C)C)Oc1ccccc1)Oc1ccccc1,95.5% (inactive)
9,c1csc(-c2c3ccc(=[N+]4CCCCC4)cc-3oc3cc(N4CCCCC4)ccc23)c1,-35.5% (active)
10,CCOC(=O)c1c(C(F)(F)F)n([O-])c2ccc(Cl)cc2[n+]1=O,-65.2% (active)
11,NC[C@H](O)c1ccc(O)c(O)c1,98.8% (inactive)
12,CCOC(=O)Cn1c(=O)c2c(c3ccccc3n2C)n2nnc(-c3ccccc3)c12,109% (inactive)
13,C1CCc2onc(-c3noc4c3CCCCC4)c2CC1,102% (inactive)
14,CCOC(=O)c1cnn2c(-c3ccc(Cl)cc3)nc(NCc3ccccc3)nc12,82.7% (inactive)
15,CC(=O)c1cc2c(N)c(C(=O)Nc3cccc(F)c3C)sc2nc1C,57.1% (inactive)
16,CCOC(=O)c1cnc2ccc(OC)cc2c1Nc1cccc(S(=O)(=O)NC)c1,109% (inactive)
17,CN1CCN(C(=O)C(C)(C)c2ccc(C(=O)Nc3cn4cc(-c5ccncc5)ccc4n3)cc2)CC1,7.51% (active)
18,[2H]C([2H])([2H])Oc1c(F)cccc1/C=C/C(=O)/C=C(O)/C=C/c1cccc(F)c1OC([2H])([2H])[2H],88.5% (inactive)
19,c1ccc2sc(SSN3CC4CCC(CC4)C3)nc2c1,89.3% (inactive)
20,Cc1cc(N2CCCC2)nc(NC2CCCC(Nc3ccnc4cc(Cl)ccc34)C2)n1 (stereo not given),-68.5% (active)

row,Compound,growth
1,Nc1c(C(=O)Nc2cccc(Br)c2)sc2nc3c(cc12)C(=O)CCC3,49.7% (inactive)
2,COc1cccc(NC(=O)c2c(-c3ccccc3)c(-c3ccccc3)n[nH]c2=O)c1,95.5% (inactive)
3,O=C(/C=C/c1ccc(Cl)cc1)c1ccc(Cl)cc1,69.2% (inactive)
4,COc1cc(C2C(C#N)=C(N)OC3=C2C(=O)c2ccccc2C3=O)cc(OC)c1O (stereo not given),90.9% (inactive)
5,COCCCOc1cc(C[C@@H](C[C@H](N)[C@@H](O)C[C@H](C(=O)NCC(C)(C)C(N)=O)C(C)C)C(C)C)ccc1OC,111% (inactive)
6,COc1cc(NCCCN=C(N)NC(N)=NC(C)C)c2ncccc2c1,85.7% (inactive)
7,CCCCC1CCCC12NC(=O)NC2=O (stereo not given),84.6% (inactive)
8,O=Nc1ccc(O)c(=O)cc1,4.36% (active)
9,CCCNNC(=O)c1ccc(CNC(=O)/C=C/c2ccccc2)cc1,33.4% [2.5 µM] (inactive)
10,C/C(Cc1ccc(Cl)cc1)=C(\c1ccc(OCCCN(C)C)cc1)c1ccc(OC(=O)Cc2ccccc2)cc1,88.7% (inactive)
11,COc1c(-c2c3sc(=O)[nH]c3nc3c2c(=O)[nH]n3C(C)C)cc2c(c1OC)OCO2,93.8% (inactive)
12,CC(C)(Sc1cc(C(C)(C)C)c(O)c(C(C)(C)C)c1)Sc1cc(C(C)(C)C)c(OC(=O)CCC(=O)O)c(C(C)(C)C)c1,56.1% (inactive)
13,CCCCCCCCCCCCCCCC(=O)OC[C@@]1(O)C[C@@]23CC[C@@H]4C(C)(C)[C@H](O)CC[C@@]4(C)[C@@H]2CC[C@H]1C3,101% (inactive)
14,Nc1ccn(C2OC(F)(CO)C(O)C2F)c(=O)n1 (stereo not given),12.2% (inactive)
15,Oc1ccc(C(c2ccc(O)cc2)c2ccc(Br)cn2)cc1,106% (inactive)
16,O=C(N/N=C/c1ccccc1Cl)c1cccc2ccccc12,127% (inactive)
17,Oc1cccc(-c2nc(-c3n[nH]c(=S)n3-c3ccccc3)cc3c2[nH]c2ccccc23)c1,4.29% (active)
18,COC(=O)c1cc(N=C2NC(=O)/C(=C/C=C/c3ccccc3)S2)ccc1O,-0.749% (active)
19,C=C(C)[C@@H]1CC[C@]2(C(=O)NC(C)=O)CC[C@]3(C)[C@H](CC[C@@H]4[C@@]5(C)CCCNC(C)(C)[C@@H]5CC[C@]43C)[C@@H]12,-51.2% (active)
20,COc1cccc(/C=C2\COc3ccc(O)c(O)c3C2=O)c1,-20% (active)
